Compounds without any hit were thinned out: in the full panel of roughly 83,000, 20% have a hit.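 Percent growth is the endpoint: 0 to 100 indicates growth inhibition (40 means 60% inhibition), 0 means no net growth, and negative values indicate cell death.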 A number with no mark means an inactive call. The source made the active and inactive calls. How the source made its calls: active means growth percent below 10; inactive means the rest.
The molecules below were run on 786-0 renal (assay: NCI-60 one-dose screen, 48 h (100 = growth as untreated, 0 = no growth, -100 = all killed)). Settings: 10 µM unless noted.

| SMILES | growth |
| --- | --- |
| CN(C[C@H]1Cc2c(cccc2N2CCN(c3ncccn3)CC2)CN1)[C@H]1CCCc2cccnc21 | 39.5% |
| COc1ccc(-c2cnoc2-c2ccc(OC)cc2O)cc1 | 44.5% |
| COc1ccc(/C=N\NC(=O)CN2CCN(c3cc4c(cc3F)c(=O)c(C(=O)N/N=C/c3ccc(OC)c(OC)c3)cn4C3CC3)CC2)cc1OC | 45.4% |
| C1=Cc2ccccc2N(c2nnc(-c3ccccc3)o2)c2ccccc21 | 100% |
| COc1ccc(-c2nc3sc(-c4cc(OC)c(OC)c(OC)c4)nn3c2/C=C2/C(=O)Nc3ccc(F)cc32)cc1 | -50.3% (active) |
| O=C(Oc1ccccc1[N+](=O)[O-])C1CCCN1C(=O)OCc1ccccc1 (centres undefined) | 98.6% |
| CC(C)(C)OC(=O)NC(CSCc1ccccc1)C(=O)ON1C(=O)CCC1=O (centres undefined) | 114% |
| O=S(=O)(NCCCNc1nccc(-n2ccc3cccnc32)n1)c1ccc(Br)cc1 | 104% |
| COc1ccc(/C=C2\Oc3cc(OCCCN4CCCC4)ccc3C2=O)cc1 | 93% |
| Cc1csc(NC(c2ccc(Br)cc2)c2c(C)nc3ccccn23)n1 (centres undefined) | 90.4% |
| Cn1c(=O)cc(NC(=O)CN2CCN(c3cc4c(cc3F)c(=O)c(C(=O)O)cn4C3CC3)CC2)[nH]c1=O | 102% |
| CC(C)(C)n1cc(-c2ccnc(NCCNS(=O)(=O)c3ccc(F)cc3)c2)c(-c2cccc(O)c2)n1 | 26% |
| CC(C)(C)n1cc(-c2ccnc(NCCNS(=O)(=O)c3ccc(Cl)cc3)c2)c(-c2cccc(O)c2)n1 | 54.6% |
| O=C1Nc2ccc3c(c2/C1=C\c1cc2c(cc1Br)OCO2)OCO3 | 10.7% |
| Cc1ccc(N2CCN(C(C)C(N)=O)CC2)cc1 (centres undefined) | 103% |
| COc1cc(NC(N)=NCCC(C)(C)Oc2ccc(C(F)(F)F)cc2)ncc1C#N | 7.56% (active) |
| CCc1ccc(-c2ccc(=O)n(-c3ccc(S(N)(=O)=O)cc3)n2)cc1 | 50% |
| CC[N+](CC)=c1cc2oc3cc(N(C)C)ccc3nc-2cc1C | 70.4% |
| COc1cccc(-c2nc3sccn3c2-c2ccnc(NCCCNS(=O)(=O)c3ccc(F)cc3)c2)c1 | 56.8% |
| N[C@H]1CN(C(=O)c2cc3cc(Br)c(F)c(F)c3[nH]2)C[C@@H]1O | 86.2% |

| SMILES | growth |
| --- | --- |
| O=C(N/N=C/C=C\c1ccccc1)C(=O)N/N=C/C=C/c1ccccc1 | 104% |
| O=C(O)COc1ccc(-c2cssc2=S)cc1 | 101% |
| CCOC(=O)c1c(NS(=O)(=O)c2ccc(C)cc2)sc2c1CCC1(C2)OCCO1 | 99.3% |
| Cc1nc2ncccc2nc1Nc1ccc(S(=O)(=O)Nc2ccccn2)cc1 | 94.9% |
| Fc1ccc(Nc2ncnc3ccc(-c4cnc5[nH]ccc5c4)cc23)cc1Cl | -44.1% (active) |
| COc1ccc(C2C(C#N)=C(N)Oc3c2ccc2ccccc32)cc1 (centres undefined) | 73.1% |
| COc1ccc(C(=O)N2NC(=O)/C(=C/c3cn(-c4ccccc4)nc3-c3ccccc3)N=C2c2ccccc2)cc1 | 93% |
| C=C1C(=O)O[C@H]2[C@H]1CC/C(Cn1cc(CNC(=O)Cc3cn(C(=O)c4ccc(Cl)cc4)c4ccc(OC)cc34)nn1)=C\CC[C@@]1(C)O[C@@H]21 | -82.7% (active) |
| CCCCC(CC)OC(=O)C(Br)CC (centres undefined) | 98.4% |
| O=C1/C(=C/c2ccccc2)Oc2ccc(O)c(I)c21 | 98.9% |
| COC(=O)c1cc2cc(-c3ccc(OC)cc3)cnc2[nH]1 | 37.1% |
| c1coc(CNc2ccnc(Nc3ccc(OCCN4CCCCC4)cc3)n2)c1 | 94.9% |
| COc1ccc2[nH]c(C(=O)OCc3ccc4c(Cl)cc(Cl)c(O)c4n3)cc2c1 | -83.1% (active) |
| CCOC(=O)C1CCNC(=O)C1=O (centres undefined) | 98% |
| O=C(O)C1CCCCN1c1nc(Cl)nc(Cl)n1 (centres undefined) | 105% |
| C=C1CCC2C(C)(CO)C(O)CCC2(C)C1CC(NCc1ccccc1)C1=CCOC1=O (centres undefined) | 96.3% |
| CCCCCCCCCCCC(=O)NCCC[N+](C)(C)CC(=O)[O-] | 93.5% |
| CN(CCCCCl)P(=O)(OCc1ccc([N+](=O)[O-])o1)C(F)(F)C[C@H](NC(=O)CNC(=O)c1ccc(N=[N+]=[N-])cc1)C(=O)NCCc1ccc(O)cc1 (some centres undefined) | 109% |
| NC(N)=Nc1nc2ccccc2o1 | 109% |
